A collection of fitness landscapes (doi:10.1016/j.celrep.2020.107928)
The full ranking holds about 81,000 sequences; the median of “one-hybrid fitness for binding parS DNA” is about -0.17, and the highest 2% start at about 0.51. The list comes from a sample in which the highest values are over-represented; it also holds similar and randomly drawn sequences.

B1: Caulobacter ParB omega fusion; a variant is named by its letters at X, in order, B8GW30 (parent)
chain: MESVVVGEPGMSEGRRGLGRGLSALLGEVDAAPAQAPGEQLGGSREAPIEILQRNPDQPRRTFREEDLEDLSNSIREKGVLQPILVRPSPDTAGEYQIVAGERAWRAAQRAGLKTVPIMVRELDDLAVLEIGIIENVQRADLNVLEEALSYKVLMEKFERTQENIAQTIGKSXSHVANXMRLLXLPDEVQSYLVSGELTAXHARAIAAAADPVALAKQIIEGGLSVRETEALARKAPNLSAGKSKGGRPPRVKDTDTQALESDLSSVLGLDVSIDHRGSTGTLTITYATLEQLDDLCNRLTRGI

Variants of: B1
Test: one-hybrid fitness for binding parS DNA (scaled: cognate 1, non-cognate 0); higher = stronger binding
Details: with parS DNA site
How it was run: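 Caulobacter ParB libraries with four specificity codons randomised were screened by bacterial one-hybrid selection in the E. coli USO strain, using a HIS3 reporter whose site lies 19 bp from the promoter. Selection ran for 48 hours at 37°C on M9 lacking histidine, with 0.1 mM IPTG and 5 mM 3-AT. Plasmids were Illumina-sequenced before and after selection, three replicate libraries were pooled, and variants with under 10 reads were dropped. Fitness is the log change in each variant's read ratio to wild type, rescaled against the cognate and non-cognate sites.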

Point of comparison: RCCG, “one-hybrid fitness for binding parS DNA” value 1.03. Against it:
- CKVC — lower, ≤ 0.2
- IMHG — lower, ≤ 0.2
- QMQR — lower, ≤ 0.2
- ATLN — lower, ≤ 0.2
- RPRL — lower, ≤ 0.2
- ASCK — lower, ≤ 0.2
- TRPS — lower, ≤ 0.2
- GPIF — lower, ≤ 0.2
- WAKY — lower, ≤ 0.2
- RWQR — lower, ≤ 0.2
- RWQQ — lower, ≤ 0.2
- RWCK — lower, ≤ 0.2
- RWSY — lower, 0.338
- RWCC — lower, 0.636
- RWRD — lower, ≤ 0.2
- RWRH — lower, 0.223
- RWQC — lower, 0.73
- RWCD — lower, ≤ 0.2
- RWRC — lower, 0.895
- RWSK — lower, ≤ 0.2
- RWSC — lower, 0.788
- ADHG — lower, ≤ 0.2
- DYYC — lower, ≤ 0.2
- LWRS — lower, ≤ 0.2
- VTPY — lower, ≤ 0.2
- PYRW — lower, ≤ 0.2
- MYTG — lower, ≤ 0.2
- RWYP — lower, ≤ 0.2
- NWWC — lower, ≤ 0.2
- RWWC — lower, 0.521
- RWYD — lower, ≤ 0.2
- RWWM — lower, ≤ 0.2
- RWYC — lower, 0.662
- GTFW — lower, ≤ 0.2
- SPEV — lower, ≤ 0.2
- GWNS — lower, ≤ 0.2
- RHSD — lower, ≤ 0.2
- RHDM — lower, 0.254
- RHRR — lower, ≤ 0.2
- RHSH — lower, ≤ 0.2
- RHSC — lower, 0.924
- RHRC — lower, 0.879
- RHDY — lower, 0.397
- RHNP — lower, ≤ 0.2
- RHNC — lower, 0.871
- RHRQ — lower, ≤ 0.2
- RHDC — lower, 0.878
- RHNN — lower, 0.386
- GRGR — lower, ≤ 0.2
- PQPN — lower, ≤ 0.2
- DESG — lower, ≤ 0.2
- ATAA — lower, ≤ 0.2
- TIDL — lower, ≤ 0.2
- FQIS — lower, ≤ 0.2
- YIVC — lower, ≤ 0.2
- CDYG — lower, ≤ 0.2
- TKDN — lower, ≤ 0.2
- ASNP — lower, ≤ 0.2
- RHCC — lower, 0.869
- RHLK — lower, ≤ 0.2
- RHCY — lower, 0.371
- RHYF — lower, 0.211
- RHHM — lower, 0.266
- RHCF — lower, ≤ 0.2
- RHYC — lower, 0.92
- RHLY — lower, 0.428
- RHHY — lower, 0.4
- RHLC — lower, 0.928
- RHYR — lower, ≤ 0.2
- RHHC — lower, 0.934
- WTHL — lower, ≤ 0.2
- QEVD — lower, ≤ 0.2
- DTTH — lower, ≤ 0.2
- VQAA — lower, ≤ 0.2
- DVLS — lower, ≤ 0.2
- THPF — lower, ≤ 0.2
- RYFG — lower, 0.932
- RYAQ — lower, ≤ 0.2
- RYFY — lower, 0.43
- RYAY — lower, 0.425
- RYFM — lower, 0.264
- RYAG — lower, 0.982
- VACC — lower, ≤ 0.2
- TPLH — lower, ≤ 0.2
- GCSG — lower, ≤ 0.2
- IIPI — lower, ≤ 0.2
- PYAK — lower, ≤ 0.2
- IRPT — lower, ≤ 0.2
- RQEQ — lower, 0.223
- RQED — lower, ≤ 0.2
- RQEC — lower, 0.829
- RQEK — lower, ≤ 0.2
- RQES — lower, 0.962
- RQEH — lower, 0.281
- RQEN — lower, 0.379
- RQEG — lower, 0.89
- RQER — lower, ≤ 0.2
- RQEP — lower, ≤ 0.2
- RQET — lower, 0.719
- RQEM — lower, 0.255
- KSGF — lower, ≤ 0.2
- HSSQ — lower, ≤ 0.2
- MISR — lower, ≤ 0.2
- TVTE — lower, ≤ 0.2
- HTAD — lower, ≤ 0.2
- AGDD — lower, ≤ 0.2
- KANA — lower, ≤ 0.2
- WSQY — lower, ≤ 0.2
- NLNG — lower, ≤ 0.2
- DWLT — lower, ≤ 0.2
- RAFR — lower, ≤ 0.2
- RAFG — lower, 0.978
- RAAN — lower, 0.448
- RAFY — lower, 0.499
- RAAP — lower, ≤ 0.2
- RAAG — lower, 1
- KYLA — lower, ≤ 0.2
- TKWY — lower, ≤ 0.2
- KNQS — lower, ≤ 0.2
- CSRV — lower, ≤ 0.2
- ATTE — lower, ≤ 0.2
- WMPS — lower, ≤ 0.2
- CPLP — lower, ≤ 0.2
- GALY — lower, ≤ 0.2
- NGLG — lower, ≤ 0.2
- RQGM — lower, 0.287
- RQSQ — lower, ≤ 0.2
- RQGC — lower, 0.916
- RQSY — lower, 0.465
- RQQQ — lower, ≤ 0.2
- RQHM — lower, 0.325
- RQGK — lower, ≤ 0.2
- RQHR — lower, ≤ 0.2
- RQQK — lower, ≤ 0.2
- RQQC — lower, 0.951
- RQSC — lower, 0.968
- RQHC — lower, 0.946
- KYCL — lower, ≤ 0.2
- AFDN — lower, ≤ 0.2
- GKGS — lower, ≤ 0.2
- WSNM — lower, ≤ 0.2
- GTTW — lower, ≤ 0.2
- ACNL — lower, ≤ 0.2
- CRNF — lower, ≤ 0.2
- SNIR — lower, ≤ 0.2
- RQCC — lower, 0.874
- RQRF — lower, 0.247
- RQCK — lower, ≤ 0.2
- RQYC — lower, 0.94
- RQYF — lower, 0.256
- RQRC — lower, 0.943
- RQRY — lower, 0.504
- RQLQ — lower, ≤ 0.2
- RQYR — lower, ≤ 0.2
- RQLY — lower, 0.442
- RQLC — lower, 0.952
- RQCQ — lower, ≤ 0.2
- VAQC — lower, ≤ 0.2
- FEDR — lower, ≤ 0.2
- QQVS — lower, ≤ 0.2
- VEHM — lower, ≤ 0.2
- CAAW — lower, ≤ 0.2
- APPF — lower, ≤ 0.2
- YVRD — lower, ≤ 0.2
- RQWN — lower, 0.286
- RQWC — lower, 0.797
- RQWD — lower, ≤ 0.2
- CVQT — lower, ≤ 0.2
- RFAD — lower, ≤ 0.2
- RFFP — lower, ≤ 0.2
- RFAS — lower, 0.976
- RFAH — lower, ≤ 0.2
- RFFD — lower, ≤ 0.2
- RFFS — lower, 0.841
- LQNH — lower, ≤ 0.2
- TREM — lower, ≤ 0.2
- DHQQ — lower, ≤ 0.2
- STCC — lower, ≤ 0.2
- RMCG — higher, 1.04
- RMCH — lower, 0.262
- RICQ — lower, 0.256
- RDCG — lower, ≤ 0.2
- RSCG — lower, 0.966
- RMCN — lower, 0.389
- RTCK — lower, ≤ 0.2
- RTCQ — lower, ≤ 0.2
- RTCG — lower, 0.999
- RICY — lower, 0.492
- RSCQ — lower, ≤ 0.2
- RICG — lower, 0.976
- ECVT — lower, ≤ 0.2
- WSQP — lower, ≤ 0.2
- VYQR — lower, ≤ 0.2
- KDPE — lower, ≤ 0.2
- DISI — lower, ≤ 0.2
- KTLW — lower, ≤ 0.2
- RLCM — lower, 0.342
- RPCG — lower, ≤ 0.2
- RECG — lower, 0.221
- RLCG — lower, 1
- RLCF — lower, 0.27
- PASK — lower, ≤ 0.2
- CNGG — lower, ≤ 0.2
- SRGF — lower, ≤ 0.2
- AQNP — lower, ≤ 0.2
- TPWY — lower, ≤ 0.2
- KCYT — lower, ≤ 0.2
- VISS — lower, ≤ 0.2
- QETP — lower, ≤ 0.2
- PTTA — lower, ≤ 0.2
- DTNY — lower, ≤ 0.2
- RYMH — lower, ≤ 0.2
- RYMT — lower, 0.887
- RYMQ — lower, ≤ 0.2
- RYMP — lower, ≤ 0.2
- RYMD — lower, ≤ 0.2
- RYMC — lower, 0.994
- RYMN — lower, 0.395
- RYMR — lower, ≤ 0.2
- RYMS — lower, 0.963
- RYMK — lower, ≤ 0.2
- RYML — lower, ≤ 0.2
- RYMG — lower, 0.971
- LCMG — lower, ≤ 0.2
- NWQY — lower, ≤ 0.2
- NQMR — lower, ≤ 0.2
- DFGS — lower, ≤ 0.2
- NLVV — lower, ≤ 0.2
- TGGR — lower, ≤ 0.2
- HAMN — lower, ≤ 0.2
- WKPV — lower, ≤ 0.2
- DGVM — lower, ≤ 0.2
- RPCN — lower, ≤ 0.2
- APGA — lower, ≤ 0.2
- LMVR — lower, ≤ 0.2
- EFNL — lower, ≤ 0.2
- WIWS — lower, ≤ 0.2
- RSCP — lower, ≤ 0.2
- RSCD — lower, ≤ 0.2
- RSCC — lower, 0.915
- RCCC — lower, 0.959
- RDCC — lower, ≤ 0.2
- RPCC — lower, ≤ 0.2
- RRIM — lower, ≤ 0.2
- RRPQ — lower, ≤ 0.2
- RRIP — lower, ≤ 0.2
- RRPG — lower, 0.891
- RRPF — lower, ≤ 0.2
- RRIG — lower, 0.908
- TAAL — lower, ≤ 0.2
- KHMS — lower, ≤ 0.2
- RYTT — lower, 0.884
- RYTK — lower, ≤ 0.2
- RYTM — lower, 0.295
- RYTR — lower, ≤ 0.2
- RYTC — lower, 0.903
- RYTY — lower, 0.429
- RYTP — lower, ≤ 0.2
- RYTN — lower, 0.429
- RYTH — lower, ≤ 0.2
- RYTD — lower, ≤ 0.2
- RYTG — lower, 0.992
- RYTS — lower, 0.904
- RFHK — lower, ≤ 0.2
- NTHH — lower, ≤ 0.2
- YAER — lower, ≤ 0.2
- SRAR — lower, ≤ 0.2
- DHRG — lower, ≤ 0.2
- WTKG — lower, ≤ 0.2
- TPGV — lower, ≤ 0.2
- PQLQ — lower, ≤ 0.2
- KWFG — lower, ≤ 0.2
- RWFK — lower, ≤ 0.2
- RWAG — lower, 0.72
- RWFG — lower, 0.615
- RWAM — lower, ≤ 0.2
- RWAF — lower, ≤ 0.2
- TYPT — lower, ≤ 0.2
- MSSI — lower, ≤ 0.2
- DTPG — lower, ≤ 0.2
- HKES — lower, ≤ 0.2
- ANPQ — lower, ≤ 0.2
- WNSC — lower, ≤ 0.2
- RNNP — lower, ≤ 0.2
- RNNS — lower, 0.969
- RNDS — lower, 0.823
- RNDN — lower, 0.226
- RNDP — lower, ≤ 0.2
- RNND — lower, ≤ 0.2
- HDLV — lower, ≤ 0.2
- IGRI — lower, ≤ 0.2
- WCIS — lower, ≤ 0.2
- PFSI — lower, ≤ 0.2
- AYDD — lower, ≤ 0.2
- RKQG — lower, 0.913
- RKYD — lower, ≤ 0.2
- RKLG — lower, 0.964
- RKGG — lower, 0.937
- RKQM — lower, ≤ 0.2
- RKYN — lower, 0.297
- RKYG — lower, 0.952
- RKQR — lower, ≤ 0.2
- RKLY — lower, 0.402
- RKLK — lower, ≤ 0.2
- RKGH — lower, ≤ 0.2
- RKGP — lower, ≤ 0.2
